This is part of a sample that, as a whole, favours compounds with a hit. Of some 79,000 tested, about 15% had one in any assay. A number with no mark means an inactive call. The source made the active and inactive calls. Rule as the data show it: active = growth inhibition above about 70%; inactive = the rest.
Legend:
[1] = NCI Yeast Anticancer Drug Screen. Data for the rad50 strain (AID 155);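 also: 0% = growth of vehicle-only cultures of the same strain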; settings: S. cerevisiae rad50 strain growth inhibition, hits give high values
Method in brief: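 DNA repair mutant yeast, compound exposure, growth read-out; inhibition is taken relative to vehicle.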

[2] = NCI Yeast Anticancer Drug Screen. Data for the mec2-1 strain (AID 157); settings: S. cerevisiae mec2-1 strain, hits give high values
Method in brief: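 Vehicle-treated cultures served as reference for growth inhibition of compound-exposed mec2-1 yeast.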

[3] = NCI Yeast Anticancer Drug Screen. Data for the sgs1 mgt1 strain (AID 161);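 also: 0% = growth of cultures given vehicle only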; settings: S. cerevisiae sgs1 mgt1 strain, hits give high values
Method in brief: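 Test agents were incubated with a DNA-repair-mutant yeast strain. Growth was then read and compared against vehicle-treated controls.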

[4] = NCI Yeast Anticancer Drug Screen. Data for the cln2 rad14 strain (AID 165);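 also: 0% = growth equal to vehicle treated cultures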; settings: S. cerevisiae cln2 rad14 strain, hits give high values
Method in brief: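 Each compound was tested on cln2 rad14 yeast. Inhibition of growth was calculated against vehicle-exposed controls.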

[5] = NCI Yeast Anticancer Drug Screen. Data for the bub3 strain (AID 167); settings: S. cerevisiae bub3 mutant strain, hits give high values
Method in brief: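 In this screen, a yeast mutant lacking normal mitotic checkpoint function is challenged with compound. Relative growth versus vehicle gives the inhibition value.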

[6] = NCI Yeast Anticancer Drug Screen. Data for the mlh1 rad18 strain (AID 175); settings: S. cerevisiae mlh1 rad18 strain growth inhibition, hits give high values
Method in brief: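 Vehicle-treated cultures served as the reference for growth inhibition in a yeast strain carrying DNA damage repair alterations exposed to each compound.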

[7] = at 5.0 µM (retest, dose inferred, filed as 0.5)
[8] = at 50.0 µM (retest, dose inferred, filed as 5.0)

Row | SMILES | growth inhibition [1, 7] | growth inhibition [1, 8] | growth inhibition ([1]; at 50.0 µM) | growth inhibition [2, 7] | growth inhibition [2, 8] | growth inhibition ([2]; at 50.0 µM) | growth inhibition [3, 7] | growth inhibition [3, 8] | growth inhibition ([3]; at 50.0 µM) | growth inhibition [4, 7] | growth inhibition [4, 8] | growth inhibition ([4]; at 50.0 µM) | growth inhibition [5, 7] | growth inhibition [5, 8] | growth inhibition ([5]; at 50.0 µM) | growth inhibition [6, 7] | growth inhibition [6, 8] | growth inhibition ([6]; at 50.0 µM)
1 | CCCCCCCCCCCC(N)c1ccccc1 (stereo not given) | 99% (active) | 99% (active) | 99.5% (active) | 99% (active) | 99% (active) | 99.5% (active) | 99% (active) | 99% (active) | 99.2% (active) | 99% (active) | 99% (active) | 99.1% (active) | 99% (active) | 99% (active) | 99.2% (active) | 99% (active) | 99% (active) | 99.5% (active)
2 | CC12CCC(=O)C=C1CCC1C2CCC2(C)C(C(=O)Cn3cnc4c(=S)nc[nH]c43)CCC12 (stereo not given) | 11% | 25% | 32.2% | 5% | -6% | 24.6% | -2% | 23% | 37.5% | -26% | 19% | 14.8% | 0% | 16% | -4.65% | -2% | 22% | -4.7%
3 | Cc1cccc(CC(C)(C)C)c1NC(=O)C(=O)C(C(=O)c1ccc2ccccc2c1)C1OC(=O)c2ccccc21 (stereo not given) | 6% | 78% (active) | 52.8% | -1% | 92% (active) | 23.6% | 9% | 92% (active) | 36.3% | -1% | 76% (active) | 12.8% | 2% | 93% (active) | 52.1% | -1% | 86% (active) | 68.2%
4 | Cc1cc(O)c(C(=O)/C=C/c2cccnc2)c(=O)[nH]1 | -13% | 79% (active) | 68.9% | -3% | 76% (active) | 33.7% | -5% | 92% (active) | 84.8% (active) | 9% | 70% (active) | 16.3% | -16% | 89% (active) | 78.8% (active) | 8% | 91% (active) | 93% (active)
5 | c1ccc2c(c1)-c1cccc3cncc-2c13 | 45% | 62% | 90.7% (active) | 52% | 53% | 92.6% (active) | 19% | 98% (active) | 92.6% (active) | 69% | 99% (active) | 90.9% (active) | 53% | 99% (active) | 91.2% (active) | 33% | 52% | 91.2% (active)
6 | CCOc1ccc2c(c1)[n+]([O-])c(-c1ccc([N+](=O)[O-])cc1)c(N)[n+]2[O-] | 22% | 82% (active) | 95% (active) | 41% | 90% (active) | 80.5% (active) | 38% | 96% (active) | 96% (active) | 21% | 76% (active) | 94.3% (active) | 65% | 94% (active) | 96% (active) | 56% | 93% (active) | 97.4% (active)
7 | O=c1c(-c2ccccc2)c1-c1ccccc1 | 7% | 92% (active) | 98.7% (active) | 4% | 95% (active) | 99.3% (active) | 8% | 90% (active) | 98.9% (active) | -2% | 96% (active) | 97.6% (active) | 5% | 91% (active) | 99.2% (active) | 1% | 96% (active) | 99% (active)
8 | CCOC(=O)/C(=C\c1ccccc1)C(=O)CCN1CCOCC1 | 37% | 99% (active) | 95.5% (active) | 24% | 99% (active) | 84.5% (active) | 12% | 99% (active) | 41% | 45% | 99% (active) | 75.9% (active) | 20% | 99% (active) | 76% (active) | 10% | 99% (active) | 84.8% (active)
9 | CC(C)c1ccc2c(c1)CCC1C(C)(CNC(=O)S)CCCC21C.[Zn+2] (stereo not given) | 9% | 13% | -8.15% | 8% | 30% | 46.8% | 5% | 40% | -10.6% | 10% | 4% | 38.5% | 6% | 35% | 2% | 5% | 29% | -10.6%
10 | CN1CC(CN2CCCCC2)C(O)C(c2ccccc2)C1 (stereo not given) | -3% | -1% | 10.2% | -5% | -1% | -4.5% | -3% | 6% | 9.3% | -5% | -3% | 34.4% | -4% | -8% | 2.65% | -3% | -2% | 56.5%

Source: PubChem BioAssay (NCI)
